# Screening data as filed in PubChem BioAssay.
# ssDAF12 agonist: activates DAF-12 receptor from parasite S. stercoralis; HEK293 ssDAF-12/GRIP1 lit1-tk-luc reporter, luminescence; % of 3 µM dafachronic acid response; activation, % at 6.8 µM; 370,000 compounds, 1% hits;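 active = activation above the mean over all tested compounds plus 3 SD, cut at about 0.9% in these data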;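 note: 0% = DMSO-only wells and 100% = 3 µM delta7-dafachronic acid wells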
# hcDAF12 agonist: H. contortus DAF-12 activation, primary screen; activation, % at 6.8 µM; AID 652067; HEK293 hcDAF-12 lit1-tk-luc reporter, luminescence; 0% DMSO, 100% Δ7-dafachronic acid; 370,000 compounds, 1.4% hits;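 active = activation above the mean of all tested compounds plus 3 SD, cut at about 5.5% in these data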;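 note: 100% = response to 3 µM Δ7-dafachronic acid high control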
# DAX1 inh-1: blocks DAX1 repression of SF-1 activated StAR promoter. inhibition, % at 6.8 µM. 370,000 compounds, 1.1% hits. HEK293T StAR-luciferase reporter, SF-1/DAX-1 repression relief;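 active = inhibition above the mean over all tested compounds plus 3 SD, cut at about 3.6% in these data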;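 note: 0% = DAX-1 cells with DMSO and 100% = cells lacking DAX-1 with DMSO; higher inhibition means more luminescence from relief of DAX-1 repression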
# DAX1 inh-2: inhibitors of human orphan nuclear receptor DAX1 (NR0B1). HEK293 Gal4-DAX1 luciferase reporter, luminescence. 340,000 compounds, 0.99% hits. AID 504766. P51843. inhibition, % at 6.75 µM;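 active = inhibition above the mean over all tested compounds plus 3 SD, cut at about 4.2% in these data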;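 note: 0% = DAX1-transfected cells with DMSO and 100% = empty-vector control cells with DMSO; inhibition shows as a rise in luminescence from relieved DAX1 repression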
# Target sequence (P51843 207-470 limits assumed): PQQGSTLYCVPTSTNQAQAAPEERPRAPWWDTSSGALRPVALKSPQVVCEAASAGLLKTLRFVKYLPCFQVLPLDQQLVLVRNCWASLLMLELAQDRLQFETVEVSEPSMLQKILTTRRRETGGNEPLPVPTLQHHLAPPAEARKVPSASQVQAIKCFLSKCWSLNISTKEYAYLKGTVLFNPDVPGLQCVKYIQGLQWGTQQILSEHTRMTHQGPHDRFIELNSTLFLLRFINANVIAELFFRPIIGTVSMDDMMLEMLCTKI
# hgDAF12 agonist: agonists of H. glycines DAF-12 nuclear receptor. HEK293 GAL4-hgDAF12 UAS-luciferase reporter, agonist luminescence; normalized to butyrate control. activation, % at 6.8 µM. 370,000 compounds, 1.8% hits. AID 687014;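 active = activation above a cutoff set at the mean of all screened compounds plus 3 SD, cut at about 10% in these data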;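 note: 0% = DMSO wells and 100% = sodium butyrate wells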
# hgDAF12 ag: confirmation of H. glycines DAF-12 agonists | shares compounds with hgDAF12 agonist | HEK293 GAL4-hgDAF12 luciferase reporter, agonist mode; percent of butyrate response | activation, % at 6.8 µM | 3,300 compounds, 80% hits | AID 743050;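 active = mean activation over triplicate wells above the hit cutoff derived from the earlier primary screen, cut at about 11% in these data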;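 note: 0% = DMSO low control and 100% = 2 mM sodium butyrate high control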
# LXRb DAF12 ctr: activates human LXR-beta, counter-screen for DAF-12 agonists; shares compounds with hgDAF12 agonist; HEK293 Gal4-LXR luciferase reporter, 24 h; activation, % at 6.8 µM; 3,300 tested, under 10 active;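 active = mean activation of the triplicate above a set limit carried over from the primary screen, none filed active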
# An asterisk follows results filed as active; x = no result given. Shown are actives, neighbours in structure and some others; about 4.1% of the full set was active somewhere.
SMILES,ssDAF12 agonist,hcDAF12 agonist,DAX1 inh-1,DAX1 inh-2,hgDAF12 agonist,hgDAF12 ag,LXRb DAF12 ctr
O=[N+]([O-])c1cccnc1NCCNc1ncc(C(F)(F)F)cc1Cl,0,2,2,3,14*,15*,0
CSc1ccc(-c2cnc(N3CCC(C(N)=O)CC3)s2)cc1,1,3,x,x,21*,17*,1
O=C(NCc1cccs1)c1cc(-c2ccc(O)cc2)on1,-1,4,3,5.7*,15*,18*,1
c1nc2nc3c(c(N4CCCC4)n2n1)CCCC3,-1,-1,0,x,-2,x,x
Cc1ccc2nc(-c3ccc(NC(=O)CSc4nnc(Cc5cccs5)n4C)cc3)sc2c1,0,4,2,x,13*,16*,1
CCOC(=O)c1ccc2nc(NC(C)=O)sc2c1,-1,2,2,2,14*,13*,1
COc1ccccc1N=c1sc2ccccc2n1C,-2,-1,0,0,-1,x,x
CCOC(=O)C1C(c2cccs2)NC(=O)NC1(O)C(F)(F)F (stereo unspecified),0,-2,0,0,24*,-1,0
CCOC(=O)[C@]12CCCC3=C1N(CCC3)C(=O)[C@@H](CC(=O)NCc1ccc(OC)c(OC)c1)C2,-1,-2,2,x,-4,x,x
Cc1ccc(Nc2n[nH]c(=S)s2)cc1C,-1,3,3.8*,3,18*,11*,1
CCCCNC(=O)C1CCCN1C(=O)NCc1ccccc1OC (stereo unspecified),-1,-1,1,x,0,x,x
O=C(N[C@@H](Cc1cccnc1)C(=O)N1CCC[C@H]1C(=O)NCCc1ccccc1Cl)c1ccc(Cl)cc1Cl,-1,0,3,x,2,x,x
CCc1ccc(-c2nc(CS(=O)CC(=O)NC3CC3)c(C)o2)cc1 (stereo unspecified),-1,1,0,1,1,x,x
COC(=O)c1cc2c(c3c4ccccc4n(S(=O)(=O)c4cccc(C)c4)c13)C(=O)N(C)C2,0,4,-1,x,0,x,x
COC(=O)[C@]12C[C@H](CC(=O)NCc3cccc(C(F)(F)F)c3)C(=O)N(Cc3ccccc3)C1=C[C@H](C(C)C)O[C@@H]2C1CC1,-1,-2,1,x,2,x,x
COc1cccc(C(=O)N[C@H](C(=O)N2CCC[C@H]2C(=O)NCCc2ccccc2Cl)c2ccccc2)c1,-2,1,-1,x,-2,x,x
O=C(NCCc1ccccc1)c1cccc(NC(=O)C2CC2)c1,0,4,3,2,17*,13*,0
Cc1cccc(C2NC(=O)c3ccccc3N2)c1 (stereo unspecified),0,2,3,2,16*,14*,0
Cc1ccc(NS(=O)(=O)c2ccccc2)c([N+](=O)[O-])c1,-1,0,2,-1,-1,x,x
CCOc1ccc(CN(CCC#N)C(=S)NC(=O)c2ccccc2)cc1,-1,-2,-1,0,17*,-2,0
CC(=O)Nc1ccc(-c2csc(NCc3ccco3)n2)cc1,-1,2,1,1,15*,12*,0
O=C1NCCN1c1ccccc1,-1,0,-1,4,2,x,x
O=C(N[C@H](Cc1ccccc1)C(=O)NCc1ccco1)[C@H]1O[C@@H](n2ccc(=O)[nH]c2=O)[C@H](O)[C@@H]1O,-1,0,0,x,0,x,x
Cc1nc2cc(C(=O)O)ccc2s1,0,3,2,1,15*,17*,1
CN(C)c1ccc(NC(=O)/C=C/c2ccccc2Cl)cc1,-1,4,2,0,18*,14*,1
O=C(CCCN1CCOCC1)c1ccc2c(c1)OCCO2,0,3,3,1,17*,14*,0
COc1ccc(C(=O)Nc2nc3ccccc3s2)cc1,0,3,1,-3,7,x,x
CCOc1ccc(N2C(=O)c3ccccc3C2O)cc1 (stereo unspecified),0,4,3.8*,2,20*,9,0
O=C(OCc1cn(Cc2ccccc2)nn1)N1CCOCC1,-1,-2,0,x,2,x,x
